The text below walks through data of PubChem BioAssay (NCI).

This is part of a sample that, as a whole, favours compounds with a hit. Of some 83,000 tested, about 20% had one in any assay.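 Cells were grown in 96-well plates and exposed to the test compound at a single concentration for 48 hours; results are reported as percent growth, with values below 10 considered active.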 Values without a mark were called inactive. The source made the active and inactive calls.

Some test systems named below: HT29 colon; SNB-19 CNS; U251 CNS; PC-3 prostate; SK-MEL-5 melanoma; UACC-62 melanoma; LOX IMVI melanoma; SK-MEL-28 melanoma; SK-MEL-2 melanoma; EKVX NSCLC; SN12C renal; UO-31 renal; TK-10 renal; ACHN renal; CAKI-1 renal; A498 renal; CCRF-CEM leukemia; MOLT-4 leukemia; SNB-75 CNS.
Common to all, as to experiment: NCI-60 one-dose screen, 48 h (100 = growth as untreated, 0 = no growth, -100 = all killed)
What all share (conditions): 10 µM unless noted

As for `OC(c1ccc(F)c(C(F)(F)F)c1)c1cnccc1NC1CCCCC1` (configuration not stated), the growth with HT29 colon was 14.3%; with SNB-19 CNS, 82.9%; in the test on U251 CNS, 63.5%; with PC-3 prostate it was 58.7%; in the test with SK-MEL-5 melanoma, 49.4%; in the test with UACC-62 melanoma it was 71.2%. Also, the growth was 69.7% in the test on LOX IMVI melanoma; 84.8% in the test with SK-MEL-28 melanoma; 89.6% in the test with SK-MEL-2 melanoma; 69.3% with EKVX NSCLC; 65.3% with SN12C renal; 49.6% with UO-31 renal. Also, the growth was 71.1% with TK-10 renal; 81.9% in the test with ACHN renal; 64.3% in the test with CAKI-1 renal; 59.6% with A498 renal; 57.2% in the test on CCRF-CEM leukemia; 56% in the test on MOLT-4 leukemia.

As to `Cc1cc(C(=O)/C=C/c2ccc[nH]2)ccc1-n1ccc(C(F)(F)F)n1`, the growth with HT29 colon was 89.9%; in the test with SNB-19 CNS, 85.1%; in the test on U251 CNS, 25.9%; in the test on PC-3 prostate it was 6.59% (active); in the test with SK-MEL-5 melanoma, 98.2%; in the test with UACC-62 melanoma, 84%. Besides, the growth with LOX IMVI melanoma is 90.8%; with SK-MEL-28 melanoma, 100%; in the test on SK-MEL-2 melanoma, 96.5%; with EKVX NSCLC, 87.4%; with SN12C renal it was 63.4%; with UO-31 renal, -92.1% (active). Further, the growth in the test with TK-10 renal was 95.6%; with ACHN renal, 98.9%; in the test with CAKI-1 renal, 83.8%; in the test with CCRF-CEM leukemia, 13.1%; in the test with MOLT-4 leukemia, 70.6%.

As for `C[C@H](c1nc2ccc(N)cc2[nH]1)[C@H]1CC[C@H]2[C@@H]3CCC4=CC(=O)CC[C@]4(C)[C@H]3CC[C@]12C`, the growth in the test on HT29 colon was 51.8%; in the test with SNB-75 CNS, 39.6%; with SNB-19 CNS it was 90.9%; with U251 CNS, 70.7%; with PC-3 prostate, 82.9%; in the test on SK-MEL-5 melanoma it was 81.3%. For the same molecule, the growth was 85% in the test with UACC-62 melanoma; 84.2% in the test with LOX IMVI melanoma; 89.4% in the test with SK-MEL-28 melanoma; 106% in the test with SK-MEL-2 melanoma; 85.6% with EKVX NSCLC; 88.3% in the test with SN12C renal. Further, the growth is 65.4% in the test with UO-31 renal; 109% in the test on TK-10 renal; 96.9% in the test with ACHN renal; 91.3% with CAKI-1 renal; 70.3% in the test with A498 renal; 63.7% in the test on CCRF-CEM leukemia.

For `CCN1C(=O)/C(=C/C(=O)OC)S/C1=N\NC(=O)c1cc2ccc1/C=C\c1ccc(cc1)/C=C\2`, the growth is 45.2% with HT29 colon; 78.8% in the test with SNB-75 CNS; 85.6% in the test on SNB-19 CNS; 84.4% with U251 CNS; 56.7% in the test with PC-3 prostate; 92.5% in the test on SK-MEL-5 melanoma. For the same molecule, the growth with UACC-62 melanoma is 78.6%; in the test on LOX IMVI melanoma it was 73.5%; in the test with SK-MEL-28 melanoma, 100%; with SK-MEL-2 melanoma, 94.2%; with EKVX NSCLC, 93.6%; in the test on SN12C renal, 95%. Besides, the growth in the test with TK-10 renal was 93.5%; in the test with ACHN renal it was 93.4%; in the test with CAKI-1 renal, 89.5%; in the test with CCRF-CEM leukemia, 33.9%; in the test with MOLT-4 leukemia it was 37.2%.

Turning to `CCOC(=O)c1cc(C(=O)c2ccc(OC)cc2)n2ccc(/C=C/c3cc[n+](CC(=O)c4ccc(OC)cc4)cc3)cc12`, the growth in the test on HT29 colon is 16.5%; in the test on SNB-75 CNS, 57.9%; with SNB-19 CNS, 31.3%; in the test on U251 CNS, 53.5%; in the test on PC-3 prostate, 64.1%; with SK-MEL-5 melanoma it was 87.8%. The growth with UACC-62 melanoma is 99.5%; in the test with LOX IMVI melanoma it was 25.4%; in the test on SK-MEL-28 melanoma, 103%; in the test on SK-MEL-2 melanoma, 100%; in the test on EKVX NSCLC, 87.8%; in the test on SN12C renal, 56.2%. Also, the growth with UO-31 renal was 72.7%; in the test with TK-10 renal, 91.7%; in the test with ACHN renal, 70.2%; in the test with CAKI-1 renal, 81.8%; in the test with A498 renal, 67.6%; in the test with CCRF-CEM leukemia it was -22.5% (active). Besides, the growth with MOLT-4 leukemia is 49.8%.

`O=C(/C=C/c1c(-c2ccc(Cl)cc2)nn(-c2ccccc2)c1C(F)(F)F)c1ccc(Cl)cc1`: the growth with HT29 colon is 89.9%; in the test on SNB-75 CNS, 86.1%; with SNB-19 CNS, 96.1%; with U251 CNS it was 86.3%; in the test on PC-3 prostate, 92.2%; in the test with SK-MEL-5 melanoma, 85.3%. For the same molecule, the growth in the test with UACC-62 melanoma was 82.5%; in the test on LOX IMVI melanoma it was 75%; with SK-MEL-2 melanoma, 89%; in the test on EKVX NSCLC, 94.8%; in the test with SN12C renal it was 88.1%; with UO-31 renal, 74.1%. Further, the growth in the test with TK-10 renal was 118%; in the test on ACHN renal, 90.7%; in the test on CAKI-1 renal, 90%; in the test with A498 renal, 87.6%; with CCRF-CEM leukemia, 85.6%.

Take `CCNC(=O)Oc1ccc(/C(=C(\C)c2ccccc2)c2ccc(OCCCN(C)C)cc2)cc1`: the growth in the test on HT29 colon is 9.13% (active); with SNB-75 CNS, 90.9%; with SNB-19 CNS, 88.3%; with U251 CNS it was 66.3%; in the test on PC-3 prostate, 73.3%; in the test with SK-MEL-5 melanoma, 80.9%. The growth in the test on UACC-62 melanoma was 76.1%; with LOX IMVI melanoma it was 67.1%; in the test on SK-MEL-28 melanoma it was 58%; with SK-MEL-2 melanoma, 97.2%; in the test with EKVX NSCLC, 84%; with SN12C renal, 81.1%. Also, the growth was 55.4% in the test with UO-31 renal; 84.5% with TK-10 renal; 98.1% in the test on ACHN renal; 84.3% in the test with CAKI-1 renal; 82.7% in the test with CCRF-CEM leukemia; 65.8% in the test with MOLT-4 leukemia.

`COc1cc2c(c(OC)c1OC)-c1ccc(NNC(=S)N(Cc3cccc(C[N+](Cc4cccc(CNC56CC7CC(CC(C7)C5)C6)c4)(Cc4cccc(CNC56CC7CC(CC(C7)C5)C6)c4)Cc4cccc(CN(C(=S)NNc5ccc6c(cc5=O)[C@@H](NC(C)=O)CCc5cc(OC)c(OC)c(OC)c5-6)C56CC7CC(CC(C7)C5)C6)c4)c3)C34CC5CC(CC(C5)C3)C4)c(=O)cc1[C@@H](NC(C)=O)CC2` (some centres not stated): the growth was -5.79% (active) with HT29 colon; 31.7% in the test on SNB-75 CNS; 16% with SNB-19 CNS; 5.78% (active) with U251 CNS; 12.2% in the test with PC-3 prostate; -94.2% (active) with SK-MEL-5 melanoma. In addition, the growth in the test on UACC-62 melanoma is 15.5%; with LOX IMVI melanoma it was -20.1% (active); with SK-MEL-28 melanoma it was 33.3%; in the test with SK-MEL-2 melanoma it was -20.3% (active); with SN12C renal it was 12.2%; with UO-31 renal it was 39.7%. In addition, the growth in the test with TK-10 renal was 48.7%; in the test on ACHN renal, 44.4%; in the test with CAKI-1 renal it was 29%; in the test on A498 renal it was -5.83% (active); in the test on CCRF-CEM leukemia it was -6.54% (active); with MOLT-4 leukemia it was -17% (active).
